# According to PubChem BioAssay (NCATS):
# Inconclusive results are not listed. A number with no mark means an inactive call. Activity calls are given as the source filed them. The call rests on the fitted dose curve; in most records, active means well fitted inhibition curve with a large enough effect; inconclusive means small, poorly fitted or top-dose-only effect; inactive means flat fitted curve, though single readings scatter.
# Assay: P-glycoprotein substrates identified in KB-8-5-11 adenocarcinoma cell line, qHTS therapeutic library screen (AID 1346987); further: nearly all actives have a fitted effect of over 65% in size
# Settings: KB-8-5-11 (P-gp overexpressing) viability, CellTiter-Glo, 72 h; series mostly up to 44.5 µM; activity change, negative = cytotoxicity: at the top concentration
# Method in brief: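 In this qHTS, P-gp-rich KB-8-5-11 cells received library compounds across a concentration range. Viability was quantified by luminescence after 72 h at 37 degree C.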
# On the % scale 0 is the no-effect control and ±100 the full control effect; potency means the concentration at half of the fitted maximal effect.
SMILES,"activity change, negative = cytotoxicity",outcome,Potency
O=C(O)Cc1ccc2oc(-c3ccc(NC(=O)/C=C/c4ccc(Br)cc4)c(F)c3)nc2c1,-7.12%,,
CC1(C)CC[C@]2(C(=O)O[C@@H]3O[C@H](CO)[C@@H](O)[C@H](O)[C@H]3O)CC[C@]3(C)C(=CCC4[C@@]5(C)CC[C@H](O[C@@H]6O[C@H](C(=O)O)[C@@H](O)[C@H](O)[C@H]6O)C(C)(C)C5CC[C@]43C)C2C1 (some centres undefined),,inactive [at 9.29 µM],
COc1ccc(CCC(=O)c2c(O)cc(O)cc2O[C@@H]2O[C@H](CO)[C@@H](O)[C@H](O)[C@H]2O)cc1,6.52% [at 17.3 µM],,
CN1CCC(Nc2nc(Nc3ccc(Oc4ccccc4)cc3)c3c(=O)[nH]cc(Br)c3n2)CC1,,,4610 nM (active)
CC(C)[C@@](C)(O)[C@@H]1CN(c2nc(-c3[nH]nc4ncccc34)c(F)cc2Cl)CCN1,,,6510 nM (active)
CC(=O)N[C@H]1[C@H](O[C@H]2CC[C@@]3(C)C(CC[C@]4(C)C3CC=C3C5CC(C)(C)CC[C@]5(C(=O)O)[C@H](O)C[C@]34C)C2(C)C)O[C@H](CO[C@@H]2OC[C@H](O)[C@H](O)[C@H]2O[C@@H]2OC[C@@H](O)[C@H](O)[C@H]2O)[C@@H](O)[C@@H]1O (some centres undefined),5.39% [at 9.29 µM],,
Cc1cc(C(=O)Nc2cccc(C(=O)Nc3cccc(C(F)(F)F)c3)c2)on1,4.26%,,
O=C1CSc2ccccc2N1Cc1cccc(C(F)(F)F)c1,-24.9%,,
Cc1cc(C)cc(C(=O)NOCCCCCC(=O)NO)c1,,,1300 nM (active)
CC(=O)c1ccc(O[C@@H]2O[C@H](CO)[C@@H](O)[C@H](O)[C@H]2O)cc1,2.66%,,
CC1(C)CCCC2(C)C(CO)C(CO)=CCC12 (centres undefined),-5.95%,,
CCOc1ccc2nc(SCCN3CCOCC3)[nH]c2c1,-4.75%,,
c1ccc(N2CCN(CCc3nn[nH]n3)CC2)cc1,-6.1%,,
C[C@H](O)[C@H](O)/C=C/c1cccc(O)c1CO,1.57%,,
COC(=O)CC(O)C1OC(c2ccccc2)C(O)C1O (centres undefined),,inactive,
COC(=O)C1=C2Nc3ccccc3C23CCN2CCCC(C(C)O)(C1)C23 (centres undefined),0.215%,,
C[C@@H]1CC[C@]2(C(=O)O)CC[C@]3(C)C(=CCC4[C@@]5(C)CC[C@H](O)C(C)(C)C5C(O)C[C@]43C)[C@@H]2[C@]1(C)O (some centres undefined),,inactive [at 17.3 µM],
N[C@@]1(C(=O)O)CC[C@H]2[C@H](C(=O)O)[C@H]21,,inactive,
O=C(O)c1cc2cccc([N+](=O)[O-])c2[nH]1,,inactive,
COc1ccccc1NC(=O)OCC1CCN(C(=O)OC(C)(C)C)CC1,-19.3%,,

SMILES,"activity change, negative = cytotoxicity",outcome,Potency
C[C@@H]1CN(Cc2ncccn2)C[C@H]1c1nc2c(cnn2C2CCOCC2)c(=O)[nH]1,-2.62%,,
O=S(=O)(c1ccccc1)c1cnc2c(N3CCNCC3)cccc2c1,-17.4%,,
CN(C)C(=O)NC1CCC(CCN2CCN(c3cccc(Cl)c3Cl)CC2)CC1 (centres undefined),-11.3% [at 9.29 µM],,
C[C@@H]1O[C@@H](O[C@H]2[C@H](O)[C@@H](O)[C@H](OC[C@H]3O[C@@H](OC(=O)[C@]45CCC(C)(C)C[C@H]4C4=CCC6[C@@]7(C)CC[C@H](O[C@@H]8OC[C@H](O)[C@H](O[C@@H]9O[C@H](CO)[C@@H](O)[C@H](O)[C@H]9O)[C@H]8O)[C@@](C)(CO)C7CC[C@@]6(C)[C@]4(C)CC5)[C@H](O)[C@@H](O)[C@@H]3O)O[C@@H]2CO)[C@H](O)[C@H](O)[C@H]1O (some centres undefined),,inactive [at 9.29 µM],
O=C(/C=C/c1ccc(O)cc1)N[C@@H](Cc1ccc(O)cc1)C(=O)O,,inactive,
CN1CCc2nc(C(=O)N[C@@H]3C[C@@H](C(=O)N(C)C)CC[C@@H]3NC(=O)C(=O)Nc3ccc(Cl)cn3)sc2C1,9.48%,,
O=C(OC[C@@]1(O)CO[C@@H](O[C@H]2[C@H](Oc3ccc(O)cc3)O[C@H](CO)[C@@H](O)[C@@H]2O)[C@@H]1O)c1ccc(O)cc1,1.59% [at 17.3 µM],,
COc1c/c(=C2\C=c3ccccc3=N2)[nH]/c1=C\c1[nH]c(C)cc1C,,,1160 nM (active)
O=C1CCC(c2ccccc2)(C2CCN(Cc3ccc(I)cc3)CC2)C(=O)N1 (centres undefined),-7.06%,,
CC1(C)CCCC2(C)C(C(=O)O)=CCC12 (centres undefined),-2.8%,,
Cc1ccc(NC(=O)C(=O)NC2CC(C)(C)NC(C)(C)C2)cc1,1.61%,,
CCC(C)C(=O)O[C@H]1CCC=C2C=C[C@H](C)[C@H](CC[C@@H](O)C[C@@H](O)CC(=O)O)[C@H]21 (some centres undefined),-12.2% [at 17.3 µM],,
CC(c1ncncc1F)C(O)(Cn1cncn1)c1ccc(F)cc1F (centres undefined),,inactive,
O=S(=O)(Nc1ccccn1)c1ccc(N=Cc2c(O)[nH]c3ccc4ncsc4c23)cc1,,inactive [at 9.29 µM],
CC1=CC(=O)CC(C)(CO)C1(O)/C=C/C(C)O[C@@H]1O[C@H](CO)[C@@H](O)[C@H](O)[C@H]1O (some centres undefined),3.58% [at 17.3 µM],,
COc1ccc([C@@]2(O)c3c(ccc(CC=C(C)C)c3O)NC(=O)[C@@H]2OC)cc1,-21.5%,,
CC(=O)C=C=C1C(C)(C)CC(O[C@@H]2O[C@H](CO)[C@@H](O)[C@H](O)[C@H]2O)CC1(C)O (some centres undefined),8.5%,,
COC1CC(O[C@H]2CC[C@@]3(C)C(CCC4C3[C@H](OC(C)=O)[C@@H](OC(=O)/C=C/c3ccccc3)[C@]3(C)C(C(C)=O)CC[C@]43O)C2)OC(C)C1OC1CC(OC)C(OC2CC(OC)C(OC3OC(C)C(OC4OC(CO)C(O)C(O)C4O)C(OC)C3O)C(C)O2)C(C)O1 (some centres undefined),-0.0477% [at 9.29 µM],,
CC1(C(=O)O)CCCC2(C)C3CCC4CC3(CCC12)CC4=O (centres undefined),8.09%,,
